For 11 molecules, z-score results are on record in PubChem BioAssay.

Active and inactive are the calls of the source.

Experiment [1] in a line: A549 cell viability effects, profiling panel, calcein-AM fluorescence, 48 h, basal (AID 1162). The note with it: higher = more signal.
A short description of experiment [2]: adipocyte viability effects, profiling panel, cell-based, 3T3-L1 adipocytes, calcein-AM fluorescence, 48 h, basal (AID 1163). The note with it: 3T3-L1 adipocytes viability, higher = more signal.
Experiment [3] can be described thus: HepG2 cell viability effects, profiling panel, calcein-AM fluorescence, 48 h, basal (AID 1164). The note with it: higher = more signal.
A short description of experiment [4]: MM1S cell viability effects, profiling panel, calcein-AM fluorescence, 48 h, basal (AID 1165).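 Note: viability of MM1S multiple myeloma cells under basal unstimulated conditions.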 The note with it: higher = more signal.
Experiment [5] can be described thus: basal RPMI8226 viability, no added stimulus, profiling panel, cell-based, calcein-AM fluorescence, 48 h, PK04 Diversity Set (AID 1166).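 Note: cells grown under basal conditions without added stimulus.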 The note with it: RPMI8226 myeloma viability, higher = more signal.
The nature of experiment [6]: basal HepG2 mitochondrial membrane potential changes, profiling panel, cell-based, JC-1 fluorescence, 24 h, 100 nL compound (AID 1167). The note with it: higher = more signal.
The nature of experiment [7]: basal 3T3-L1 adipocyte mitochondrial potential changes, profiling panel, cell-based, JC-1 fluorescence, 3T3-L1 adipocytes, 24 h, 100 nL compound (AID 1168). The note with it: JC-1 mitochondrial fluorescence, higher = more signal, called active from +8 up or from −8 down.
A short description of experiment [8]: basal RPMI8226 mitochondrial membrane potential changes, profiling panel, cell-based, JC-1 fluorescence, 24 h, 100 nL compound (AID 1169). The note with it: RPMI8226 myeloma, JC-1 mitochondrial potential fluorescence, higher = more signal.
Experiment [9] can be described thus: basal MM1S mitochondrial membrane potential changes, profiling panel, cell-based, JC-1 fluorescence, 24 h, 100 nL compound (AID 1170). The note with it: higher = more signal.
The nature of experiment [10]: A549 lung cancer cell viability effects, profiling panel, resazurin fluorescence, 24 h, PK04 Diversity Set (AID 1171). The note with it: higher = more signal, called active from +8 up or from −8 down. For orientation: Resazurin is reduced to fluorescent resorufin, in cell work by metabolically active cells.
Note: test concentration not given here.

As for `COCCCNC(=O)[C@@]1(CCC(=O)OC(C)(C)C)COC(c2ccc(OCCCO)cc2)=N1`, the z-score in experiment [1] is -0.487; in experiment [2], 0.129; in experiment [3] it was -0.642; in [4] it was -1.43; in experiment [5] it was -0.24; in experiment [6], 0.195. Moreover, the z-score was -1.05 (inactive) in experiment [7], -0.438 in experiment [8], 0.012 in experiment [9] and 2.45 (inactive) in experiment [10].
On to `Cc1ccccc1C(O)C1C=CC2C(=O)N(c3ccccc3)C(=O)C2N1Nc1ccccc1` (stereo not given), for which the z-score is -0.0545 in experiment [1]; -1.17 in experiment [2]; 1.8 in [3]; 0.928 in experiment [4]; -0.645 in experiment [5]; -0.978 in experiment [6]. Further, the z-score in [7] was -0.703 (inactive); in [8] it was -0.318; in experiment [9], -0.638; in experiment [10], 0.0292 (inactive).
For `C=CCOC(=O)[C@@H]1[C@H]2C(=O)O[C@H](c3ccccc3)[C@H](c3ccccc3)N2[C@H](c2ccc(OCCOC(=O)[C@H]3C[C@H]4C(=O)NCC(=O)N4[C@H]3c3cccc(OCCO)c3)cc2)[C@@]12C(=O)Nc1ccc(I)cc12`, the z-score was -0.175 in experiment [1]; -0.407 in experiment [2]; 0.946 in experiment [3]; 0.464 in experiment [4]; -0.785 in [5]; -1.05 in experiment [6]. In addition, the z-score in experiment [7] is 1.44 (inactive); in experiment [8], -0.632; in [9] it was -1.27; in [10] it was 0.169 (inactive).
As to `O=C1C2C=CC(C(O)c3cccs3)N(Nc3ccc([N+](=O)[O-])cc3)C2C(=O)N1c1ccccc1` (stereo not given), the z-score in [1] is -0.792; in experiment [2], -1.01; in experiment [3] it was 1.43; in experiment [4], -0.752; in [5], -0.85; in experiment [6], -0.841. In addition, the z-score is -0.728 (inactive) in [7], 0.569 in [8], -1.46 in experiment [9] and 0.644 (inactive) in experiment [10].
For the molecule `O=C1NC(=O)C2C1C=CC(C(O)c1ccc([N+](=O)[O-])cc1)N2Nc1ccccn1` (stereo not given), the z-score was 0.0411 in experiment [1]; -0.379 in experiment [2]; -0.357 in experiment [3]; -0.492 in experiment [4]; -1.07 in experiment [5]; -0.969 in experiment [6]. Also, the z-score was -0.713 (inactive) in experiment [7], -0.284 in [8], 0.339 in experiment [9] and -0.0648 (inactive) in experiment [10].
On to `O=C1[C@H]2C=C(I)[C@H](C[C@@H]2OCCCCCCO)[C@@]12CO2`, for which the z-score in experiment [1] is 0.249; in experiment [2], -0.0741; in experiment [3] it was -0.394; in experiment [4], -1.22; in experiment [5] it was -0.273; in experiment [6], -1.58. For the same molecule, the z-score was 0.0285 (inactive) in experiment [7], -0.264 in [8], -0.571 in experiment [9] and 0.339 (inactive) in experiment [10].
For the molecule `COC(=O)[C@@]1(Cc2ccc(F)cc2)[C@H]2c3cc(C(=O)N4CCCC4)n(CCc4ccccn4)c3C[C@H]2CN1C(=O)c1ccccc1`, the z-score in [1] is 0.19; in experiment [2], -0.0629; in [3] it was 0.278; in [4], -0.118; in experiment [5], -0.431; in experiment [6] it was 1.98. Further, the z-score was -0.962 (inactive) in experiment [7], -0.815 in experiment [8], -0.515 in experiment [9] and 0.182 (inactive) in experiment [10].
On to `[N-]=[N+]=Nc1ccccc1C[C@@]1(C(=O)NCc2ccccc2)N=C(c2ccc(OCCCO)cc2)O[C@@H]1c1ccccc1N=[N+]=[N-]`, for which the z-score in experiment [1] was -1.58; in [2], 1.31; in experiment [3], -0.83; in experiment [4], -3; in experiment [5] it was -4.36; in [6], 0.728. For the same molecule, the z-score in experiment [7] was -0.182 (inactive); in experiment [8], -1.23; in experiment [9], -0.936; in experiment [10], -0.996 (inactive).
With `COC(=O)[C@@]1(Cc2ccccc2)N=C(c2ccc(OCCCO)cc2)O[C@H]1c1ccccc1CN=[N+]=[N-]`, the z-score in experiment [1] was -2.95; in [2], -0.565; in experiment [3], -5.45; in [4], -3.55; in experiment [5] it was -3.96; in [6], -2.16. Besides, the z-score in experiment [7] was 1.22 (inactive); in experiment [8], -1.13; in [9], -2.9; in experiment [10], -5.77 (inactive).
As to `CC(C)C(O)C1C=CC2C(=O)NC(=O)C2N1Nc1ccccn1` (stereo not given), the z-score in [1] was -0.188; in experiment [2], 0.258; in experiment [3] it was 0.0775; in [4], 0.253; in experiment [5] it was 0.11; in experiment [6], 0.119. Moreover, the z-score in [7] was -1.28 (inactive); in [8], 0.231; in [9], -0.0451; in experiment [10], -1.05 (inactive).
With `COC(=O)[C@@]1(Cc2ccccc2)[C@H]2c3cc(C(=O)N(C)C)n(CCO)c3C[C@H]2CN1C(=O)c1ccccc1`, the z-score in experiment [1] is -1.33; in experiment [2], 0.18; in [3], -0.28; in experiment [4], -0.0531; in experiment [5] it was -1.99; in experiment [6], -0.92. In addition, the z-score in experiment [7] is -2.92 (inactive); in experiment [8], 0.127; in [9], -0.787; in experiment [10] it was -0.723 (inactive).
